# Results published in the OligoGym collection.
# Target: LIG4
# Test: pooled miR-30 sensor sort-seq; sequence = guide strand
# Details: shRNA
# Note: reference of the scale not given here.
row,Sequence,sensor-assay potency score (higher = more potent)
1,TTTTAGATCATTAAGTCTCATA,-0.76
2,TAGTCCACTGACATACTCTGGT,0.198
3,TAGCTTTTTATTATTAACCATC,-1.43
4,TTTCTGTAAACATCTTGGCTTC,-0.577
5,TAGTTTGCTGACTAACACCAAG,-1.17
6,TAACACAAAACTCTACATCTTC,0.104
7,TTTATATACATCTCCATCTTTG,-1.01
8,TAAAAGGTCGTTTACTTGCTGT,-0.0412
9,TTCTTCAGGAGTCTGCTCGTTA,0.109
10,TTGCTGACTAACACCAAGCTTT,-0.307
11,TTTATTGTTACATTTGGCCTTA,0.231
12,TTCCTTTCTGTAAACATCTTGG,-0.486

# Target: LILRA4
# Test: as above
# Details: shRNA
row,Sequence,sensor-assay potency score (higher = more potent)
1,TAGCATCTGAATGTACCCCTGT,0.139
2,TCCTCAATCAGAGTGAACCTGC,-0.933
3,TTGTGTGCGCCGTAGCATCTGT,-0.739
4,AATCTGACTTCTTTTGTGCTGG,0.00913
5,TAGGTTTTCTGCCTGCACCCGG,-0.532
6,TCCTTGTACAGAGTGTATCTGA,-0.799
7,TAGCCGTAGCATCTGAATGTAC,-0.777
8,TTCTCTCCTGAGGTCACCGTGG,-1.07
9,TTTGGGTAGGTTTTCTGCCTGC,-0.143
10,TTTTCATAGCCGTAGCATCTGA,-1.2
11,TTGATCTCAGACGCAACGGGGG,-1.08
12,TAATGGAGGAAGCATCTTCTAC,-1.03

# Target: LILRB3
# Test: as above
# Details: shRNA
row,Sequence,sensor-assay potency score (higher = more potent)
1,TATTAGTCATCTTTGAGTCAGG,-0.452
2,TTTATGCAGTCGGTACTCCTGG,-0.617
3,TGACTGTCCAGCTCCACCCTGT,-0.563
4,TTGTGTGCACCGTAGCACCTGT,-0.532
5,TTCCGTCTAAGGGTCAAGCTGT,-0.222
6,TTATGCAGTCGGTACTCCTGGG,-0.343
7,TGCTGTGACGCTGACGTCGGAG,-0.552
8,TTAGTCATCTTTGAGTCAGGTG,-0.0536
9,TTGTTGAGAAGTCTGTTGCTTT,-0.0209
10,TTTCTCTGGTCAGATGTCCTGT,-0.223
11,TTGATTGTTGAGAAGTCTGTTG,-0.405
12,TATGCAGTCGGTACTCCTGGGC,-0.223

# Target: LIMK2
# Test: as above
# Details: shRNA
row,Sequence,sensor-assay potency score (higher = more potent)
1,ATGAACTTGAGCACATTGGGGT,-0.105
2,ATCTGCTGTGAATAGCTGCTGG,-0.683
3,TTCTGAGATCTCCTCTTCCTGG,-0.852
4,TACTTGATGGTGACCTTCCCTT,-0.173
